Screens as filed in PubChem.
Cycloheximide cs: Cycloheximide Counterscreen for Small Molecule Inhibitors of Shiga Toxin. cell reporter, cycloheximide protein synthesis inhibition counterscreen. 300,000 compounds, 12% hits. max response, %; in the data active means max response mostly above about 13%, no sharp cut-off; inactive means mostly below about 14%; further: read at 38.3 µM for the half of the compounds with a filed dose; 0% is about no effect
Pf growth 48h: Primary qHTS for delayed death inhibitors of the malarial parasite plastid, 48 hour incubation; P. falciparum luciferase growth in erythrocytes, 48 h; Potency, µM (doses to about 28.7 µM), without a hit: at the highest dose activity change, negative = inhibition, most hits filed as inhibitors; 310,000 compounds, 5.9% hits; AID 504832, 2011; further: potency means the concentration at half of the fitted maximal effect; on the % scale 0 is the no-effect control and ±100 the full control effect
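Parasite viability was followed by luminescence of a genomically integrated firefly luciferase. Cultures held 0.1% parasitemia at 2% hematocrit (final), incubated under 5% CO2 at 37 C.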
Shiga inhibitor: A qHTS for Small Molecule Inhibitors of Shiga Toxin | Vero cells, Shiga toxin protein synthesis inhibition reporter | inhibition, % at 38.7 µM | 290,000 compounds, 9.2% hits | AID 2315, 2010; in the data active means inhibition mostly above about 28%, no sharp cut-off; inactive means mostly below about 43%; further: 0% is about no effect
Pf growth 96h: Primary qHTS for delayed death inhibitors of the malarial parasite plastid, 96 hour incubation; P. falciparum luciferase reporter growth, 96 h; Potency, µM (doses to about 28.7 µM), for inactives: at the highest dose activity change, negative = inhibition, actives largely listed as inhibitors; 320,000 compounds, 6.9% hits; further: potency means the concentration at half of the fitted maximal effect; on the % scale 0 is the no-effect control and ±100 the full control effect
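Delayed-death screen, second-generation endpoint: infected erythrocytes, 2% hematocrit, 0.05% parasitemia final; 96 hours at 37 C, 5% CO2; luciferase detection reagent; luminescence decrease equals reduced growth.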
AMA1 RON2 block: qHTS for Inhibitors of AMA1-RON; Towards Development of Antimalarial Drug Lead: Primary Screen. AlphaScreen AMA1-biotinylated RON2 peptide binding. 360,000 compounds, 0.2% hits. Potency, µM (series often up to 58.2 µM), without a hit: at the highest dose activity change, negative = inhibition, actives largely listed as inhibitors. Plasmodium falciparum AMA1 (3D7) - RON2 peptide interaction;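 further: potency means the concentration at half of the fitted maximal effect; 0% = vehicle wells and -100% = peptide control; nearly all actives have a fitted effect of over 45% in size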
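AMA1 (3D7) with his tag at 25 nM final met compounds first, then biotinylated RON2 peptide at 25 nM; detection used donor plus acceptor beads, 10 µg/mL apiece, read by AlphaScreen after 30 min at room temperature.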
SARS PLpro yeast: qHTS of Yeast-based Assay for SARS-CoV PLP; 330,000 compounds, 0.19% hits; AID 485353, 2010; Potency, µM (top dose mostly 32.9 µM), for inactives: top-dose activity, positive = growth rescue, most hits filed as activators; S. cerevisiae expressing SARS-CoV PLpro, growth rescue; calls by dose curve; further: potency means the concentration at half of the fitted maximal effect; 0% is about no effect; nearly all actives have a fitted effect of over 55% in size
Numbers without * were called inactive; ? = inconclusive; . = not tested or not shown; [ ] = dose if it differs, or a comment. The list is not random: actives were taken first. Their share in the collection is about 19%. Unless noted, the call rests on the fitted dose curve; in most records, active means well fitted curve in the direction sought with a large enough effect; inconclusive means small, poorly fitted or top-dose-only effect, or another doubt; inactive means no such curve, though single readings can be large; an effect the other way counts as inactive or inconclusive.

SMILES | Cycloheximide cs | Pf growth 48h | Shiga inhibitor | Pf growth 96h | AMA1 RON2 block | SARS PLpro yeast
COc1ccc(C(=O)/C=C2\Sc3ccccc3N2C)cc1 | 35.3* | 31.2% | 46.7 | 169.1% | -11.3% | -0.9%
O=C(NCCc1ccccc1)c1noc2c1CCCCC2 | 34.9* | 97.2% | 95.8* | 53.5% | 31.7% | -2.7%
COC(=O)c1ccccc1NC(=O)C1CC(=O)N(c2ccc(C)c(C)c2)C1 (stereo not drawn) | 2.6 | . | -7.8 | 4.15µM* | 6.6% | 2.5%
CCOC(=O)c1c(-c2ccccc2)csc1NC(=O)C(C)NCCCN1CCOCC1 (stereo not drawn) | -10.8 | ? | 3.6 | ? | -6.2% | -2.1%
O=c1[nH]cnc2c1ncn2[C@@H]1O[C@H](COS(=O)(=O)O)[C@@H](O)[C@H]1O | . | . | . | . | 8.5% | -44.3%
O=C(NCCO)c1nc(C(=O)c2ccccc2)c2ccccc2n1 | . | 6.7% | . | 36.1% | 2.8% | 6.9%
Nc1c(-c2ccccc2)cc[nH]c1=O | 16.1 | . | -2.4 | . | . | .
O=C(NC(=S)Nc1cccc(C(F)(F)F)c1)c1csnn1 | -1.0 | 2.9% | -2.7 | 15.2% | 101.8% | -2.1%
N#C/C(=C(/O)c1ccc([N+](=O)[O-])cc1)c1nc2ccccc2[nH]1 | -2.2 | 23.4% | 18.0 | 28.4% | 43.6% | 1.7%
CC(=O)c1cccc(NC(=O)CSc2ccc(-c3ccco3)nn2)c1 | 3.4 | -10.2% | 15.2 | -22.9% | -13.4% | -6.5%
O=C(CSc1nc(CCC2CCCC2)nc2ccccc12)NCc1ccc2c(c1)OCO2 | -0.2 | -18.8% | -3.7 | ? | 16.1% | -1.1%
O=C(N/N=C\c1cn[nH]c1-c1ccc(Cl)cc1)c1cccs1 | 36.1* | 18.8% | 81.5* | 12.0% | 51.1% | -2.3%
COc1ccc(CN(C(=O)c2nsc(Cl)c2Cl)C(C(=O)NC2CCCC2)c2ccc(C)cc2)cc1 (stereo not drawn) | -2.2 | ? | -10.5 | 10.4µM* | -7.5% | -36.7%
Cc1ccc(S(=O)(=O)N(CC(=O)c2ccccc2)C(=O)N2CCN(C)CC2)cc1 | . | -7.5% | . | 30.9% | -9.1% | 6.1%
c1ccc(COc2ccc(-c3sc(Nc4ccccc4)n[n+]3-c3ccccc3)cc2)cc1 | 20.1* | ? | 34.7* | ? | . | -11.7%
C[C@H](NC(=O)c1ccc(Cl)cc1)C(=O)NNC(=O)c1cccs1 | . | -17.0% | . | 4.6% | 22.8% | -25.5%
COc1ccc(-c2n[nH]c(=S)n2-c2cc(OC)ccc2OC)cc1 | 0.9 | -3.3% | -2.1 | ? | 70.8% | 0.0%
Cc1ccc(NC(=O)Nc2nnc(Cc3ccc(F)cc3)s2)cc1 | 16.1 | -24.5% | 41.8* | ? | 8.8% | -3.4%
COC(=O)C(c1ccccc1)C(C(=O)OC)c1ccccc1 (stereo not drawn) | -0.9 | 25.0% | -5.2 | -0.4% | -0.2% | 1.1%
COC(=O)Nc1nc(-c2cc(Cl)ccc2Cl)cs1 | -4.7 | -23.9% | -2.0 | 6.9% | 8.7% | -0.2%
O=C(O)CSc1nc2ccc(Br)cc2[nH]1 | . | . | . | . | -14.6% | .
Cc1ccc(C)c(OCc2cc(C(=O)N3CCN(C(=O)c4ccco4)CC3)no2)c1 | 41.7* | -2.9% | 78.3* | 0.2% | -3.5% | -0.9%
CCOc1ccc(CCNC(=O)COC(=O)/C=C/c2ccco2)cc1OCC | 2.2 | 8.28µM* | -10.3 | 7.38µM* | -10.7% | ?
COC(=O)c1c(/N=C/N(C)C)sc2c1CCN(c1ncc(C(F)(F)F)cc1Cl)C2 | 27.8* | ? | 4.8 | -28.2% | -4.7% | -13.2%
CCCCn1c(N)c(N(CCOC)C(=O)CSc2nc3ccc(C)cc3[nH]2)c(=O)[nH]c1=O | -3.4 | ? | -2.9 | 9.28µM* | -8.9% | -1.4%
COC(=O)c1ccc(OCC(=O)c2cccc(OC)c2)cc1 | 42.8* | 149.3% | 64.5* | 1.7% | 20.8% | -8.4%
CCN(CC)CC(=O)Nc1ccc(-c2ccc(NC(=O)CN(CC)CC)c(OC)c2)cc1OC | 10.4 | ? | 17.7 | ? | -15.7% | -0.8%
